Assay in all cases: PBM binding z-score (relative to random genomic background probes); higher = stronger binding; sequences stand for … in GC…GCGATTGACAGCGTAGAATGAAGG
In assay [1] the test system is FXR:RXRa (NR concentration 270 nM, RXRa partner concentration 90 nM). The essentials: (§1)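 The probes on custom Agilent 4×180K protein-binding microarrays were double-stranded, with 34-nt variable regions bearing direct-repeat seeds, single-nucleotide variants, half-site ablations and random human genomic background sequences. Incubation lasted 1 h with ligand-free nuclear receptor dimers in PBS pH 7.4, 2% milk, 0.02% Triton X-100, 1 mM DTT, 0.2 mg/mL BSA and 0.4 mg/ml salmon testes DNA. Antibodies against each partner (one per run) detected bound dimers, and fluorescence scans were regression-normalized. Binding z-scores take the random background probes as reference.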

For assay [2], the system named is LXRa:RXRa (NR concentration 270 nM, RXRa partner concentration 90 nM). The essentials:
as §1

In assay [3] the test system is LXRa homodimer (NR concentration 270 nM). The essentials: as §1
The subject of assay [4] is LXRb:RXRa (NR concentration 270 nM, RXRa partner concentration 90 nM). The method, boiled down:
as §1

In assay [5] the test system is LXRb homodimer (NR concentration 270 nM). The method, boiled down: as §1
Assay [6] deals with PPARg:RXRa (NR concentration 180 nM, RXRa partner concentration 90 nM). The essentials: as §1
Assay [7] has as its system PPARg:RXRa 270nM:90nM, anti-RXR (NR concentration 270 nM, RXRa partner concentration 90 nM). The essentials: as §1
In assay [8] the test system is PPARg:RXRa 30nM:10nM, anti-RXR (NR concentration 30 nM, RXRa partner concentration 10 nM). The method, boiled down:
as §1

The test system of assay [9] is PPARg:RXRa 90nM:30nM, anti-RXR (NR concentration 90 nM, RXRa partner concentration 30 nM). The method, boiled down: as §1

In the case of AGTCAAAGTTCAGGACGAGGTAATGTAAAGCACG, the PBM binding z-score turned out to be 4.1 in assay [1]; 3.43 in [2]; 1.28 in assay [3]; 1.77 in assay [4]; 0.372 in assay [5]; 4.31 in [6]. Besides, the PBM binding z-score is 4.68 in assay [7], 2.03 in assay [8] and 4.01 in assay [9].
TAGCCTCGGTCATTGGGCCAGTATAGTACGCATC: the PBM binding z-score is 0.733 in [1]; 0.704 in [2]; 0.605 in assay [3]; 0.0326 in [4]; -0.0168 in assay [5]; 0.597 in assay [6]. Besides, the PBM binding z-score in [7] was 0.0656; in assay [8], -0.712; in assay [9], -0.209.
Consider CGTCCAACGTCAGCAGGTCAGTGAAAGCGACGTG, for which the PBM binding z-score in [1] was -0.27; in assay [2], -0.136; in [3], -0.366; in assay [4], -0.0519; in [5], -0.788; in assay [6], -0.188. Also, the values for the PBM binding z-score in [7], in assay [8] and in assay [9] were -0.476, -0.755 and -0.842, respectively.
Turning to ACCAGCAGGCCAAGGGTCACTCAAGATTAGTCCG, the PBM binding z-score in assay [1] was 2.48; in [2], 2.71; in assay [3], -0.066; in assay [4], 2.55; in assay [5], -0.909; in assay [6], 6.25. Also, the PBM binding z-score in [7] amounted to 6.19; in assay [8], 4.57; in [9] it was 5.83.
Take CAAACTAGGTCAAAGGTCAAAGCCGAGCCAACCA: the PBM binding z-score in [1] worked out at 8.47; in assay [2], 7.19; in [3], 5.21; in assay [4], 7.3; in [5], 2.55; in assay [6], 13.1. The figures for the PBM binding z-score in [7], in assay [8] and in assay [9] were 11.3, 13.6 and 13, respectively.
For the sequence TCTCGGAGGACACGAAAAGTCAGAGCTCGACATC, the PBM binding z-score in [1] is 0.557; in [2] it was 0.0964; in [3] it was -0.301; in [4], -0.0523; in [5], -0.795; in assay [6] it was 0.122. For the same sequence, the figures for the PBM binding z-score in assay [7], in assay [8] and in assay [9] were 1.13, 2.15 and 1.59, respectively.
In the case of GATTACGGGTCAAAGGTTATAGCATGAATAGAAT, the PBM binding z-score in [1] was 7.94; in assay [2] it was 6.17; in assay [3] it was 1.25; in assay [4], 6.01; in assay [5] it was 0.564; in assay [6], 11.8. The values for the PBM binding z-score in assay [7], in assay [8] and in assay [9] were 9.6, 10.5 and 11.3, respectively.
As for CCTACTGGGCCATTGAGAGGTCATTGATCATATG, the PBM binding z-score in assay [1] is 1.94; in assay [2], 3.79; in [3], 6.21; in [4], 3.34; in assay [5], 0.0421; in [6], 1.83. Besides, the figures for the PBM binding z-score in assay [7], in assay [8] and in assay [9] were 2.82, 0.314 and 1.68, respectively.
As to CCTAGTTGGTCAAGGTCTCACACGCTATAGGTAC, the PBM binding z-score in assay [1] was determined as 0.271; in assay [2] it was 0.379; in assay [3], 0.569; in [4], 0.343; in assay [5], 0.483; in assay [6], 0.786. Besides, the PBM binding z-score in assay [7] was determined as 1.09; in assay [8], 0.321; in [9], 0.561.
With CCTGCTAGGTCATGGTCAGGTAATCTACAGTATG, the PBM binding z-score in [1] is 3.64; in [2], 2.62; in [3] it was 0.355; in assay [4] it was 1.7; in assay [5], -0.354; in assay [6] it was 2.37. The figures for the PBM binding z-score in [7], in assay [8] and in assay [9] were 2.82, 0.671 and 1.75, respectively.
In the case of CCTGCTAGTTCATGGTCAGCTAATCTACAGTATG, the PBM binding z-score in [1] was -0.0312; in [2], 0.212; in assay [3] it was -0.184; in [4] it was 0.106; in assay [5], -0.269; in assay [6], -0.348. The PBM binding z-score is -0.236 in assay [7], -0.124 in [8] and -0.29 in assay [9].
TAGCCTAAGTCATGGGCCAGTATACCACGCGAAC: the PBM binding z-score in assay [1] was -0.178; in assay [2], -0.0929; in assay [3], -0.218; in [4], -0.0253; in [5] it was -0.797; in assay [6] it was 0.437. Moreover, the PBM binding z-score was 0.385 in assay [7], -0.251 in assay [8] and 0.254 in assay [9].
For the sequence CCAGACAGGTGAAAGGTAACTCACTCTGGTACGC, the PBM binding z-score in assay [1] is 1.02; in assay [2] it was 0.665; in [3], -0.00301; in assay [4] it was 0.938; in assay [5] it was -0.466; in [6], 6.03. Further, the PBM binding z-score in assay [7] worked out at 6.05; in assay [8], 4.21; in assay [9], 6.66.
Turning to TCTCGGAGGACACGAAGGTCAAAGCTTTCCAGAG, the PBM binding z-score was 2.68 in assay [1]; 2.91 in assay [2]; 2.05 in assay [3]; 2.91 in assay [4]; -0.25 in assay [5]; 1.14 in [6]. The PBM binding z-score in assay [7] stood at 2.53; in assay [8], 2.73; in assay [9] it was 2.51.
As for CCTTACAGGTCACGAGGTTATAGCACGACGAGCG, the PBM binding z-score in [1] was determined as 7.41; in assay [2] it was 5.59; in assay [3] it was 2.37; in assay [4], 4.42; in [5] it was 0.788; in assay [6], 7.55. In addition, the figures for the PBM binding z-score in assay [7], in [8] and in assay [9] were 6.56, 3.71 and 5.37, respectively.
For the sequence CCTAGTTGGTCAGGTGGTCACACACCGGATATGA, the PBM binding z-score in [1] is 0.558; in assay [2], 0.139; in [3] it was 0.26; in [4], 0.406; in [5], -0.0912; in [6], 0.84. For the same sequence, the values for the PBM binding z-score in assay [7], in assay [8] and in [9] were 1.18, 0.231 and 0.655, respectively.

For the origin of these results see the supplement of paper PMC6555819.
